Test results reported in PubChem BioAssay (NCATS).
Where “and” joins values, the source holds several entries; their conditions need not be identical. Identical values can stand only once. Results filed as inconclusive are left out. A structure can be active in one record and inactive in another. Calls of active or inactive are those of the source. The call rests on the fitted dose curve; in most records, active means well fitted curve in the direction sought with a large enough effect; inconclusive means small, poorly fitted or top-dose-only effect, or another doubt; inactive means no such curve, though single readings can be large; an effect the other way counts as inactive or inconclusive.

Assays:
[1] = target: Cytochrome P450 2C9 (Homo sapiens) (UniProt P11712); assay: qHTS Assay for Inhibitors and Substrates of Cytochrome P450 2C9 (AID 883); conditions: recombinant CYP2C9, luciferin-H luminescence, 60 min; series mostly up to 11.4 µM; further: nearly all actives have a fitted effect of over 60% in size; further: potency means the concentration at half of the fitted maximal effect; on activity change, negative = inhibition: on the % scale 0 is the no-effect control and ±100 the full control effect
How it was run: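 Luminescent read-out of deoxyluciferin hydroxylation, normalized to 57uM sulphaphenazole (AC100). Reaction: 10nM enzyme, 100uM Luciferin-H (equal to KM), 25mM KPO4, 10 min compound preincubation, then 60 min with NADPH regeneration, both at 37C.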

[2] = target: Cytochrome P450 3A4 (Homo sapiens) (UniProt P08684); assay: qHTS Assay for Inhibitors and Substrates of Cytochrome P450 3A4 (AID 884); conditions: recombinant CYP3A4, Luciferin-PPXE luminescence; series mostly up to 57.1 µM; further: nearly all actives have a fitted effect of over 50% in size; further: potency means the concentration at half of the fitted maximal effect; on activity change, negative = inhibition: on the % scale 0 is the no-effect control and ±100 the full control effect
How it was run: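 Luminescent readout of luciferin produced by CYP3A4 (20 nM) dealkylation of Luciferin-PPXE, 25 uM (its KM). NADPH-driven reaction ran 60 min at RT after 10 min compound preincubation; data scaled to 57 uM ketoconazole as 100% inhibition.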

[3] = target: Cytochrome P450 3A4 (Homo sapiens) (UniProt P08684); assay: qHTS Assay for Activators of Cytochrome P450 3A4 (AID 885); conditions: recombinant CYP3A4, Luciferin-PPXE luminescence, 60 min; series mostly up to 57.1 µM; further: nearly all actives have a fitted effect of over 65% in size
How it was run: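 Human CYP3A4 dealkylates Luciferin-PPXE to luciferin, which luciferase detection converts to light. Substrate was at its KM (25uM), buffer 200mM KPO4, reaction 60 min at RT.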

[4] = target: Cytochrome P450 2D6 (Homo sapiens) (UniProt P10635); assay: qHTS Assay for Inhibitors and Substrates of Cytochrome P450 2D6 (AID 891); conditions: recombinant CYP2D6, luciferin-ME EGE luminescence; series mostly up to 11.4 µM;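 further: luciferin methyl ether substrate demethylated by CYP2D6 with NADPH regeneration; on the % scale 0 is the no-effect control and ±100 the full control effect; nearly all actives have a fitted effect of over 60% in size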
How it was run: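 Luminescent read-out of luciferin formed by 5 nM human CYP2D6 demethylating 30 uM Luciferin-ME EGE (Km level) over 60 min at room temperature after NADPH regeneration addition. Data normalized to full inhibition by 1.43 uM quinidine.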

[5] = target: Cytochrome P450 2C19 (Homo sapiens) (UniProt P33261); assay: qHTS Assay for Inhibitors and Substrates of Cytochrome P450 2C19 (AID 899); conditions: recombinant CYP2C19, luciferin-H EGE luminescence; series mostly up to 11.4 µM; further: nearly all actives have a fitted effect of over 60% in size; further: potency means the concentration at half of the fitted maximal effect
How it was run: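 Luminescence readout of luciferin formed from 10uM Luciferin-H EGE (KM level) by 5 nM CYP2C19 in 50mM KPO4. 60 min NADPH-driven reaction at 37C after 10 min compound preincubation; data scaled to 57uM ketoconazole inhibition.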

Sequence of Cytochrome P450 2D6 (Homo sapiens) (P10635 whole entry, looked up): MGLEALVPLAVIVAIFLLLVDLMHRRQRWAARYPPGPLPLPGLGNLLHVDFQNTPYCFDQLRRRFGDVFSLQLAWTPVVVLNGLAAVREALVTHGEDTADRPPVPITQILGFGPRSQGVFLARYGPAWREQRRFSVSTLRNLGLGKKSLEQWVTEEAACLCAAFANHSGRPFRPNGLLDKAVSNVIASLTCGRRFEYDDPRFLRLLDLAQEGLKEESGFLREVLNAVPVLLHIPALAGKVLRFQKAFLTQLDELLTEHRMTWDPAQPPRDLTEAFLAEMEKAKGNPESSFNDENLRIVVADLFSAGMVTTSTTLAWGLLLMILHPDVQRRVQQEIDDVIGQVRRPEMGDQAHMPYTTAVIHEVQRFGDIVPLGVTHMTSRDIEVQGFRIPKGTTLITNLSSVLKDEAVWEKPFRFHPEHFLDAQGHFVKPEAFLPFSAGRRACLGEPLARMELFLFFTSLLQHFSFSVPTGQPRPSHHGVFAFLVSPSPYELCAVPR
Sequence of Cytochrome P450 2C19 (Homo sapiens) (P33261 whole entry, looked up): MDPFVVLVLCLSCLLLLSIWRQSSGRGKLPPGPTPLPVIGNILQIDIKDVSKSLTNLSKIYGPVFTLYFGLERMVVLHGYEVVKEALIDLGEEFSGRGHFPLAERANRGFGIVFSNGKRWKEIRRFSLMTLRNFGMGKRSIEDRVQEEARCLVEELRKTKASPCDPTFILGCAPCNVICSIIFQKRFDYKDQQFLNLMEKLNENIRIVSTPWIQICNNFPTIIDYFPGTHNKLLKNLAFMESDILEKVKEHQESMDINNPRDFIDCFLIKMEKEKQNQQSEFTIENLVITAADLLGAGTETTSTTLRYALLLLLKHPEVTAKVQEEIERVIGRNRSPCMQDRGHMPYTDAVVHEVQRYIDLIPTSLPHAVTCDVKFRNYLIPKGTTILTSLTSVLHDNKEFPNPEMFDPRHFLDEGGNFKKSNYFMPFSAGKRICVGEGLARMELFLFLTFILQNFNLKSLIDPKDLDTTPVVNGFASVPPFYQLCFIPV
Sequence of Cytochrome P450 3A4 (Homo sapiens) (P08684 whole entry, looked up): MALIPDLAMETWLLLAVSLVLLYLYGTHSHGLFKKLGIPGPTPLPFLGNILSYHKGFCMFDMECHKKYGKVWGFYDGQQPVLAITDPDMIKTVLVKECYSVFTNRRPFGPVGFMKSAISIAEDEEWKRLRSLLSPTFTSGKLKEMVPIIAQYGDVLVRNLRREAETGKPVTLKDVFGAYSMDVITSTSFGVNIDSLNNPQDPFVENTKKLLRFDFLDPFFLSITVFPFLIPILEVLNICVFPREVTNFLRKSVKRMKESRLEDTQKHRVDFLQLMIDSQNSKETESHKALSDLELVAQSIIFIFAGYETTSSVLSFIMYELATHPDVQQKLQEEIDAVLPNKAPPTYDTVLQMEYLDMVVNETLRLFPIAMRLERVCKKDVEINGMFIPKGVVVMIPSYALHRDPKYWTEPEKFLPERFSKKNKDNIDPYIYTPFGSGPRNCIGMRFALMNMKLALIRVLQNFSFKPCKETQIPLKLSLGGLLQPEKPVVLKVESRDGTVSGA
Sequence of Cytochrome P450 2C9 (Homo sapiens) (P11712 whole entry, looked up): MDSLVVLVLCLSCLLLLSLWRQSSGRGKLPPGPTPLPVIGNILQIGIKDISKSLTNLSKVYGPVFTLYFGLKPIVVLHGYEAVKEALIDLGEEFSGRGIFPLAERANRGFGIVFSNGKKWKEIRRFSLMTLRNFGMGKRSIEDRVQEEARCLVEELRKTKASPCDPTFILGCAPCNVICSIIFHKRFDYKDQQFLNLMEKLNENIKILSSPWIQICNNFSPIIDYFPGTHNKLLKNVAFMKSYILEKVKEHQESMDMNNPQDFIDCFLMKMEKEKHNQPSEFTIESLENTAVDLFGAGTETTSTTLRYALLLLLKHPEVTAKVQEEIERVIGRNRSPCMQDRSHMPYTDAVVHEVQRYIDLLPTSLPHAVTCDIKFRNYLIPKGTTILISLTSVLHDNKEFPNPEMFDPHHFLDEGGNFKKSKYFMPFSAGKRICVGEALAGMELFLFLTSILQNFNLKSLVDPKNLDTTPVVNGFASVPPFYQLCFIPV

Compound	Potency [1]	Potency [2]	activity change, positive = activation [3]	Potency [4]	Potency [5]	activity change, negative = inhibition [2]
C=CCC(O)CC1C2C(CC(O)CC=C)C3C1C3C2OC(C)(C)C (stereo unspecified)	inactive	1.58 µM (active)	-98.2% [at 11.4 µM] (inactive)	inactive	0.794 µM (active)	
C=CCOC(=O)/C=C/NC(=O)/C=C/C=C/CCCCCCCC(C)O (stereo unspecified)	3.98 µM (active) and 2.51 µM (active)	3.16 µM (active) and 3.98 µM (active)	-72.9% [at 11.4 µM] (inactive) and -68.1% [at 11.4 µM] (inactive)	inactive	inactive	
CC#CCOCC/C=C1/c2ccccc2C(OC)C1C (stereo unspecified)	inactive	3.98 µM (active)	-90.8% [at 11.4 µM] (inactive)	inactive	1 µM (active)	
COC(=O)C1=C(C)N(Cc2ccccc2)[C@]23O[C@](C(=O)OC)(C(=O)N2C1c1ccccc1)C(c1ccccc1)C3C(=O)c1ccccc1 (stereo partly specified)	inactive		-32.3% [at 11.4 µM] (inactive)	inactive	inactive	-26.7% [at 11.4 µM] (inactive)
COC(=O)C/C=C\[C@@H](C)[C@@H](/C=N\OC[C@@H]1O[C@H](c2ccccc2)C=C[C@@H]1Oc1ccc(OC)cc1)NS(=O)(=O)c1ccc(C)cc1	1.26 µM (active)	5.01 µM (active)	-96.1% [at 11.4 µM] (inactive)		0.398 µM (active)	
Cc1cc(F)ccc1OC1C=CC(c2ccc3c(c2)OCO3)OC1CO (stereo unspecified)	3.16 µM (active)	3.16 µM (active)	-72.5% [at 11.4 µM] (inactive)		inactive	
Cc1ccc(S(=O)(=O)N[C@@H](CCc2ccccc2)CC(=O)C(C)(C)C)cc1	3.98 µM (active)	1.58 µM (active)	-96.1% [at 11.4 µM] (inactive)		1.58 µM (active)	
COc1ccc(/C=C/N(CCc2ccc(OC)c(OC)c2)C(C)=O)cc1	3.16 µM (active)	2 µM (active)	-88.6% [at 11.4 µM] (inactive)		0.794 µM (active)	
CCCNC(=O)OC[C@H]1O[C@@H](CCO/N=C\[C@@H](NS(=O)(=O)c2ccc(C)cc2)[C@H](C)/C=C\CC(=O)OC)C=C[C@@H]1Oc1ccc(OC)cc1	3.98 µM (active)	3.16 µM (active)	-106% [at 11.4 µM] (inactive)		3.16 µM (active)	
CCOC(=O)OCC1OC(C#Cc2ccc(F)cc2F)C=CC1OC(=O)OCC (stereo unspecified)	inactive	3.16 µM (active)	-75.6% [at 11.4 µM] (inactive)	inactive	inactive	
C=CCOC(=O)C(C(C)=O)C(NC(=O)OC)c1cccc(C)c1 (stereo unspecified)	inactive	2.51 µM (active)	-86.6% [at 11.4 µM] (inactive)	inactive	0.794 µM (active)	
COC(=O)C1=C(C)N(Cc2ccccc2)[C@]23O[C@](C(=O)OC)(C(=O)N2C1c1ccccc1)C1CCOC(=O)C13 (stereo partly specified)	inactive	2.51 µM (active)	-70.4% [at 11.4 µM] (inactive)	inactive	inactive	
COc1cccc([C@@H]2Oc3ccc(OC)cc3/C(=N/OC[C@@H](C)[C@H](OCc3ccccc3)C(C)C)[C@@H]2O)c1	3.98 µM (active)	3.16 µM (active)	-89.7% [at 11.4 µM] (inactive)		2 µM (active)	
COc1ccc(OC2C=CC(c3ccccc3)OC2CO)c(C(C)(C)C)c1 (stereo unspecified)	3.16 µM (active)	0.794 µM (active)	-79.5% [at 11.4 µM] (inactive)	inactive	3.16 µM (active)	
C/C=C/OC(=O)NC(c1ccccc1)[C@@]1(C(=O)OC)CCCC1=O (stereo partly specified)	inactive	1 µM (active)	-81.6% [at 11.4 µM] (inactive)	inactive	1.26 µM (active)	
COC(=O)[C@@H]1CC[C@H](C)[C@@H](c2ccc(C)cc2)N1C(=O)c1ccc(/C=N\O[C@@H](C)c2cn([C@H](CO)Cc3ccccc3)nn2)cc1	3.16 µM (active) and 2.51 µM (active)	1.26 µM (active) and 3.16 µM (active)	-62.7% [at 11.4 µM] (inactive) and -101% [at 11.4 µM] (inactive)		3.98 µM (active)	
CCCCCCC#CC1C=CC(OC(=O)OCC)C(COC(=O)OCC)O1 (stereo unspecified)	inactive	3.98 µM (active)	-78% [at 11.4 µM] (inactive)		2 µM (active)	
CC(=O)OCC1OC(C#Cc2ccc(F)cc2F)C=CC1OC(C)=O (stereo unspecified)	5.01 µM (active)	3.16 µM (active)	-91.4% [at 11.4 µM] (inactive)		2.51 µM (active)	
COc1ccc(/C=C/N(CCc2ccc(OC)c(OC)c2)C(=O)c2ccccn2)cc1	inactive	3.98 µM (active)	-97.7% [at 11.4 µM] (inactive)	inactive	inactive	
C=CCOC(=O)C(C(C)=O)C(NC(=O)OC)c1ccc(F)cc1 (stereo unspecified)	inactive	3.16 µM (active)	-78% [at 11.4 µM] (inactive)	inactive	0.398 µM (active)	
COc1ccc(OC2C(O)COC2/C=C/C#Cc2ccc(F)cc2F)cc1 (stereo unspecified)	2.51 µM (active)	3.98 µM (active) and 3.16 µM (active)	-91.9% [at 11.4 µM] (inactive) and -66.3% [at 11.4 µM] (inactive)	inactive	inactive	
COc1ccc(OCC2CN3C(CCC(C)C3c3ccc(Br)cc3)C(=O)O2)cc1 (stereo unspecified)	inactive	3.98 µM (active)	-46.6% [at 11.4 µM] (inactive) and -70% [at 11.4 µM] (inactive)	inactive	inactive	
CC#CC(C)C(OCOC)C(CC(C)Cc1cc(Br)cc(OCc2ccccc2)c1OC)OC (stereo unspecified)	inactive	3.16 µM (active)	-76.2% [at 11.4 µM] (inactive)	inactive	inactive	

Compound	Potency [1]	Potency [2]	activity change, positive = activation [3]	Potency [4]	Potency [5]	activity change, negative = inhibition [2]
CC12C=C(/C=C/c3ccc(Br)cc3)C(C)(C1)C(c1ccc(Br)cc1)CC2=O (stereo unspecified)	2.51 µM (active)	3.98 µM (active)	-72.7% [at 11.4 µM] (inactive)		inactive	
C#CCC(C(=O)OC)(C(=O)OC)C(C[N+](=O)[O-])c1ccccc1 (stereo unspecified)	inactive	3.16 µM (active)	-77% [at 11.4 µM] (inactive)	inactive	inactive	
COC(=O)C1=C(C)N(Cc2ccccc2)[C@]23O[C@](C(=O)OC)(C(=O)N2C1c1ccccc1)C(C(=O)OC)C3C(=O)OC (stereo partly specified)	inactive		-46.5% [at 11.4 µM] (inactive)	inactive	inactive	-20.8% [at 11.4 µM] (inactive)
COC(=O)NC(CC(C)=O)c1cccc(C(F)(F)F)c1 (stereo unspecified)	inactive			inactive	inactive	-14.1% [at 11.4 µM] (inactive)
CC(C)CC1OCCC=CC1C (stereo unspecified)	inactive			inactive	inactive	-2.57% [at 11.4 µM] (inactive)
CC12C=C(/C=C/c3ccc(F)cc3)C(C)(C1)C(c1ccc(F)cc1)CC2=O (stereo unspecified)	inactive			inactive	2.51 µM (active)	-18.4% [at 11.4 µM] (inactive)
C#CC(C)OC(=O)c1nnc2c3ccccc3n(COC)c2n1 (stereo unspecified)	inactive			inactive	inactive	-23.2% [at 11.4 µM] (inactive)
C=CCC1C=CC(OC(=O)OCC)C(COC(=O)OCC)O1 (stereo unspecified)	inactive			inactive	0.794 µM (active)	-26.9% [at 11.4 µM] (inactive)
O=Cc1ccc(OC2C=CC(c3ccccc3)OC2CO)cc1 (stereo unspecified)	inactive			inactive	inactive	-9.85% [at 11.4 µM] (inactive)
CCOC(=O)[C@]1(C(NC(=O)OC)c2ccco2)CCCC1=O (stereo partly specified)	inactive			inactive	inactive	-19.8% [at 11.4 µM] (inactive)
CC1CCC(C(=O)O)NC1c1cccc(N2CCOCC2)c1 (stereo unspecified)	inactive			inactive	inactive	-10.3% [at 11.4 µM] (inactive)
CC1CCC(C(=O)O)NC1c1cccc(N2CCCC2=O)c1 (stereo unspecified)	inactive			inactive	inactive	-12.3% [at 11.4 µM] (inactive)
COC(=O)NC(CC(C)=O)c1ccc(F)cc1 (stereo unspecified)	inactive			inactive	inactive	-12% [at 11.4 µM] (inactive)
COC(=O)NC(c1cccc(C)c1)[C@]1(C(C)=O)CCCC1=O (stereo partly specified)	inactive			inactive	inactive	-27.8% [at 11.4 µM] (inactive)
CC1CCC2C(=O)N3CCCC3C(=O)N2C1c1ccc(Br)cc1 (stereo unspecified)	631 nM (active) and inactive			inactive	inactive	-43.7% [at 11.4 µM] (inactive) and -27.2% [at 11.4 µM] (inactive)
O=C1/C(=C/c2ccccc2)Oc2ccccc21	inactive			inactive	inactive	-8.26% [at 11.4 µM] (inactive)
CN1CCc2nc(-c3ccccc3)c(-c3ccccc3)cc2C1	inactive			inactive	inactive	-24.2% [at 11.4 µM] (inactive)
COC(=O)C1=C(C)N(Cc2ccccc2)C2=C(C(=O)c3ccccc3)C(c3ccccc3)[C@@](O)(C(=O)OC)C(=O)N2C1c1ccccc1 (stereo partly specified)	inactive			inactive	inactive	-22.8% [at 11.4 µM] (inactive)
COC(=O)NC(CC(C)=O)c1cccs1 (stereo unspecified)	inactive			inactive	inactive	-9.41% [at 11.4 µM] (inactive)
Cc1ccccc1OC1C=CC(c2ccccc2)OC1CO (stereo unspecified)	inactive			inactive	5.01 µM (active)	-11.7% [at 11.4 µM] (inactive)
COCC#Cc1ccc(C2NC(C(=O)O)CCC2C)cc1 (stereo unspecified)	inactive			inactive	inactive	-8.92% [at 11.4 µM] (inactive)
OCC1OC(C#Cc2ccccc2)C=CC1OCc1ccccc1 (stereo unspecified)	inactive			inactive	0.0126 µM (active)	-24.2% [at 11.4 µM] (inactive)
